# Source: the supplement of paper PMC10127200
# Structures can show the parent of a compound that is named as a salt.
# Assays:
# Assay in all cases: Euclidean distance of Cell Painting phenotypic profile (signed KS, 77 features) to DMSO centroid (dimensionless distance); 5 or 10 uM (library dependent); higher = stronger phenotypic change vs DMSO (phenoactivity)
# Details in all cases: 48 h
# 786-O = system: 786-O
# In short: (§1)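 Library compounds were applied at 10 or 5 uM, depending on the library, with 0.1% DMSO final, for 48 h to five cancer lines and a healthy fibroblast line. After staining, cells were imaged confocally at 20X across 9 fields per well, and Harmony extracted 77 features, each scored as a signed Kolmogorov-Smirnov statistic against vehicle wells on the same plate. Phenoactivity is the Euclidean distance between each profile and the median vehicle profile, with profiles first plate-position corrected, correlation-weighted and averaged over replicates at the top dose.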
# A549 = system: A549
# In short: as §1
# DU145 = system: DU145
# In short: as §1
# FB = system: FB
# In short: as §1
# HEPG2 = system: HEPG2
# In short: as §1
# OVCAR4 = system: OVCAR4
# In short: as §1
smiles,measurement,setting,value
COc1cccc2c1C(=O)c1c(O)c3c(c(O)c1C2=O)C[C@@](O)(C(=O)CO)C[C@@H]3O[C@H]1C[C@H](N)[C@H](O)[C@H](C)O1 [Doxorubicin (Adriamycin)],Euclidean distance,786-O,4.79
same,Euclidean distance,A549,5.36
same,Euclidean distance,DU145,4.79
same,Euclidean distance,FB,5.17
same,Euclidean distance,HEPG2,4.55
same,Euclidean distance,OVCAR4,5
CCCCCOc1ccc(-c2ccc(-c3ccc(C(=O)N[C@H]4C[C@@H](O)[C@@H](O)NC(=O)[C@@H]5[C@@H](O)[C@@H](C)CN5C(=O)[C@H]([C@@H](C)O)NC(=O)[C@H]([C@H](O)[C@@H](O)c5ccc(O)cc5)NC(=O)[C@@H]5C[C@@H](O)CN5C(=O)[C@H]([C@@H](C)O)NC4=O)cc3)cc2)cc1,Euclidean distance,786-O,0.818
same,Euclidean distance,A549,0.702
same,Euclidean distance,DU145,1.21
same,Euclidean distance,FB,0.749
same,Euclidean distance,HEPG2,1.21
same,Euclidean distance,OVCAR4,1.01
CC(=O)SCC(Cc1ccccc1)C(=O)NCC(=O)OCc1ccccc1 (centres undefined) [Racecadotril],Euclidean distance,786-O,1.61
same,Euclidean distance,A549,0.894
same,Euclidean distance,DU145,0.905
same,Euclidean distance,FB,1.14
same,Euclidean distance,HEPG2,0.452
same,Euclidean distance,OVCAR4,1.68
O=C(NCCS(=O)(=O)c1ccc(C(F)(F)F)cn1)c1ccc(Cl)cc1,Euclidean distance,786-O,0.975
same,Euclidean distance,A549,1.54
same,Euclidean distance,DU145,1.57
same,Euclidean distance,FB,0.817
same,Euclidean distance,HEPG2,0.723
same,Euclidean distance,OVCAR4,1.18
CCN(CC)C(=O)C1(c2ccccc2)CC1CN (centres undefined) [Milnacipran HCl],Euclidean distance,786-O,1.2
same,Euclidean distance,A549,1.04
same,Euclidean distance,DU145,0.974
same,Euclidean distance,FB,1.14
same,Euclidean distance,HEPG2,0.468
same,Euclidean distance,OVCAR4,0.854
NCc1ccccc1CC(=O)N[C@@H]1C(=O)N2C(C(=O)O)=C(CSc3nnnn3CC(=O)O)CS[C@H]12 [Ceforanide],Euclidean distance,786-O,0.783
same,Euclidean distance,A549,0.791
same,Euclidean distance,DU145,1.07
same,Euclidean distance,FB,1.16
same,Euclidean distance,HEPG2,0.834
same,Euclidean distance,OVCAR4,1.64
CC1(C)CNc2cc(NC(=O)c3cccnc3NCc3ccncc3)ccc21 [Motesanib Diphosphate (AMG-706)],Euclidean distance,786-O,1.29
same,Euclidean distance,A549,1.76
same,Euclidean distance,DU145,1.48
same,Euclidean distance,FB,1.96
same,Euclidean distance,HEPG2,1.27
same,Euclidean distance,OVCAR4,1.37
Oc1cccc(O)c1 [Resorcinol],Euclidean distance,786-O,1.3
same,Euclidean distance,A549,1.19
same,Euclidean distance,DU145,0.938
same,Euclidean distance,FB,1.24
same,Euclidean distance,HEPG2,1.33
same,Euclidean distance,OVCAR4,1.05
C[C@H](Nc1ncnc2nc[nH]c12)c1cc2cccc(Cl)c2c(=O)n1-c1ccccc1 [Duvelisib (IPI-145. INK1197)],Euclidean distance,786-O,2.36
same,Euclidean distance,A549,1.56
same,Euclidean distance,DU145,2.77
same,Euclidean distance,FB,2.98
same,Euclidean distance,HEPG2,1.32
same,Euclidean distance,OVCAR4,1.91
CC1(C)Cc2c(sc(NC(=O)c3ccn[nH]3)c2C(N)=O)C(C)(C)O1,Euclidean distance,786-O,0.808
same,Euclidean distance,A549,0.814
same,Euclidean distance,DU145,1.54
same,Euclidean distance,FB,1.43
same,Euclidean distance,HEPG2,0.816
same,Euclidean distance,OVCAR4,1.06
CC(C)C[C@H](NC(=O)[C@H]1O[C@@H]1C(=O)O)C(=O)NCCCCN=C(N)N,Euclidean distance,786-O,1.31
same,Euclidean distance,A549,1.07
same,Euclidean distance,DU145,1.07
same,Euclidean distance,FB,1.02
same,Euclidean distance,HEPG2,0.615
same,Euclidean distance,OVCAR4,1.09
CCc1cc(/C(C)=N/OCc2ccc(C3CCCCC3)c(C(F)(F)F)c2)ccc1CN1CC(C(=O)O)C1 [BAF312 (Siponimod)],Euclidean distance,786-O,1.61
same,Euclidean distance,A549,1.05
same,Euclidean distance,DU145,1.31
same,Euclidean distance,FB,0.66
same,Euclidean distance,HEPG2,0.538
same,Euclidean distance,OVCAR4,1.25
CC(C)C[C@H](NC(=O)CNC(=O)c1cc(Cl)ccc1Cl)B1OC(=O)C(CC(=O)O)(CC(=O)O)O1,Euclidean distance,786-O,4.77
same,Euclidean distance,A549,3.73
same,Euclidean distance,DU145,5.36
same,Euclidean distance,FB,3.94
same,Euclidean distance,HEPG2,4.23
same,Euclidean distance,OVCAR4,4.36
O=C(c1ccc(F)cc1)C1CCN(CCn2c(=O)[nH]c3ccccc3c2=O)CC1 [Ketanserin],Euclidean distance,786-O,1.44
same,Euclidean distance,A549,0.68
same,Euclidean distance,DU145,0.898
same,Euclidean distance,FB,0.767
same,Euclidean distance,HEPG2,0.883
same,Euclidean distance,OVCAR4,1.08
Cc1nc2cccc(N)c2c(=O)n1C1CCC(=O)NC1=O (centres undefined) [Avadomide(CC-122)],Euclidean distance,786-O,0.872
same,Euclidean distance,A549,1.22
same,Euclidean distance,DU145,1.16
same,Euclidean distance,FB,1.02
same,Euclidean distance,HEPG2,0.382
same,Euclidean distance,OVCAR4,0.966
C[C@H](CCC(=O)O)[C@H]1CC[C@H]2[C@@H]3[C@H](O)C[C@@H]4C[C@H](O)CC[C@]4(C)[C@H]3C[C@H](O)[C@]12C [Cholic acid],Euclidean distance,786-O,1.14
same,Euclidean distance,A549,0.83
same,Euclidean distance,DU145,0.953
same,Euclidean distance,FB,0.727
same,Euclidean distance,HEPG2,0.875
same,Euclidean distance,OVCAR4,1.12
N=C(N)NCCC[C@H](N)C(=O)O [L-arginine],Euclidean distance,786-O,1.03
same,Euclidean distance,A549,0.798
same,Euclidean distance,DU145,1.21
same,Euclidean distance,FB,0.843
same,Euclidean distance,HEPG2,0.876
same,Euclidean distance,OVCAR4,0.97
Cn1nnnc1SCC1=C(C(=O)O)N2C(=O)[C@@H](NC(=O)[C@H](OC=O)c3ccccc3)[C@H]2SC1 [Cefamandole nafate],Euclidean distance,786-O,1.06
same,Euclidean distance,A549,0.559
same,Euclidean distance,DU145,1.12
same,Euclidean distance,FB,0.954
same,Euclidean distance,HEPG2,0.484
same,Euclidean distance,OVCAR4,0.965
COc1ccc(-c2coc3cc(O)ccc3c2=O)cc1 [Formononetin],Euclidean distance,786-O,0.921
same,Euclidean distance,A549,0.857
same,Euclidean distance,DU145,0.599
same,Euclidean distance,FB,1.07
same,Euclidean distance,HEPG2,0.662
same,Euclidean distance,OVCAR4,1.13
Cc1ccc(NC(=O)c2ccc(CN3CCN(C)CC3)cc2)cc1Nc1nccc(-c2cccnc2)n1 [Imatinib Mesylate (STI571)],Euclidean distance,786-O,1.63
same,Euclidean distance,A549,2
same,Euclidean distance,DU145,1.67
same,Euclidean distance,FB,2.28
same,Euclidean distance,HEPG2,1.61
same,Euclidean distance,OVCAR4,1.55
CC(C(=O)O)c1cccc(Oc2ccccc2)c1 (centres undefined) [Fenoprofen calcium hydrate],Euclidean distance,786-O,1.27
same,Euclidean distance,A549,0.707
same,Euclidean distance,DU145,0.898
same,Euclidean distance,FB,0.869
same,Euclidean distance,HEPG2,0.486
same,Euclidean distance,OVCAR4,1.2
C[N+]1(C)[C@@H]2CC[C@H]1C[C@@H](OC(=O)C(O)c1ccccc1)C2 (some centres undefined) [Homatropine Methylbromide],Euclidean distance,786-O,0.885
same,Euclidean distance,A549,1.85
same,Euclidean distance,DU145,1.26
same,Euclidean distance,FB,1.47
same,Euclidean distance,HEPG2,0.52
same,Euclidean distance,OVCAR4,0.995
CC(C)(CO)c1cc2cc(NC(=O)C3(c4ccc5c(c4)OC(F)(F)O5)CC3)c(F)cc2n1C[C@@H](O)CO,Euclidean distance,786-O,1.47
same,Euclidean distance,A549,1.89
same,Euclidean distance,DU145,1.24
same,Euclidean distance,FB,2.93
same,Euclidean distance,HEPG2,0.904
same,Euclidean distance,OVCAR4,2.17
COc1cnc(NS(=O)(=O)c2ccc(N)cc2)nc1 [Sulfameter],Euclidean distance,786-O,1.33
same,Euclidean distance,A549,1.11
same,Euclidean distance,DU145,0.768
same,Euclidean distance,FB,1.28
same,Euclidean distance,HEPG2,1.49
same,Euclidean distance,OVCAR4,1.5
